Some test systems named below: T-47D breast; BT-549 breast; MDA-MB-435 melanoma; SW-620 colon; MCF7 breast; HCT-116 colon; HCC-2998 colon; KM12 colon.
Assay in all cases: NCI-60 one-dose screen, 48 h (100 = growth as untreated, 0 = no growth, -100 = all killed)
What all share (settings): 10 µM unless noted

Compounds without any hit were thinned out: in the full panel of roughly 83,000, 20% have a hit.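 Interpretation: 100, growth as untreated; towards 0, rising growth inhibition; 0, no net growth; 0 to -100, cell death. Compounds scoring below 10 were considered active.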 A number with no mark means an inactive call. Calls of active or inactive are those of the source.

The source of these data is PubChem BioAssay (NCI).

On to `N#Cc1c(NC(=O)NCc2ccccc2)sc2c1CCCCC2`, for which the growth is 37.8% in the assay with T-47D breast; 26.2% in the assay on BT-549 breast; -40.5% (active) in the assay on MDA-MB-435 melanoma; 21.5% in the assay with SW-620 colon; 19.1% with MCF7 breast; 8.9% (active) in the assay with HCT-116 colon. The growth was 24.5% in the assay with HCC-2998 colon and 12.6% in the assay with KM12 colon.
In the case of `N/C(=N\C(N)=N\c1nc2ccccc2s1)c1cccc(Cl)c1`, the growth in the assay with T-47D breast was 46.9%; in the assay on BT-549 breast, 81.1%; in the assay with MDA-MB-435 melanoma it was 99.3%; in the assay on SW-620 colon, 98.5%; in the assay on MCF7 breast it was 69.9%; in the assay on HCT-116 colon it was 73.8%. Also, the growth in the assay with HCC-2998 colon was 104%; with KM12 colon it was 40.8%.
In the case of `CCCCCCCCOc1ccc(/C=N/Nc2cc(C)nc3ccc(Br)cc23)cc1`, the growth in the assay on T-47D breast is 80.9%; in the assay with BT-549 breast, 95.6%; in the assay with MDA-MB-435 melanoma, 64.7%; with SW-620 colon, 8.02% (active); with MCF7 breast, 15.8%; in the assay on HCT-116 colon, 6.51% (active). Further, the values for the growth with HCC-2998 colon and with KM12 colon were 89.8% and 57%, respectively.
Turning to `CCCCN1C=CCN(CCCC)C1`, the growth with T-47D breast is 6.14% (active); in the assay on BT-549 breast it was 56.9%; in the assay with MDA-MB-435 melanoma, 6.59% (active); in the assay with SW-620 colon, 73.4%; with MCF7 breast it was 32.5%; in the assay on HCT-116 colon, 34%. Besides, the growth is 46.2% in the assay on HCC-2998 colon and 22.9% with KM12 colon.
With `COC(=O)C1=C(C(=O)ON)[C@@H]2C=C[C@@]1([C@@H](Cc1ccccc1)Nc1ccccc1)O2`, the growth was -35.9% (active) with T-47D breast; 118% in the assay on BT-549 breast; 101% with MDA-MB-435 melanoma; -71.2% (active) in the assay on SW-620 colon; 90.8% in the assay on MCF7 breast; -77.7% (active) with HCT-116 colon. In addition, the growth in the assay with HCC-2998 colon was 93.6%; with KM12 colon, 96.5%.
With `O=C(NCCNc1nccc(-c2c(-c3cccc(F)c3)nc3sccn23)n1)c1ccc(Cl)cc1`, the growth with T-47D breast is 49%; in the assay on BT-549 breast, 75.9%; with MDA-MB-435 melanoma, 32.1%; in the assay on SW-620 colon it was 65.2%; in the assay with MCF7 breast, 27.7%; in the assay with HCT-116 colon, 33%. The growth with HCC-2998 colon was 90.1%; in the assay with KM12 colon, 62.8%.
As to `OC(c1ccc(F)c(C(F)(F)F)c1)c1cnccc1NC1CCCCC1` (configuration not stated), the growth in the assay on T-47D breast is 41.5%; in the assay on BT-549 breast, 90.5%; in the assay with MDA-MB-435 melanoma, 78.5%; in the assay with SW-620 colon, 58.3%; in the assay on MCF7 breast, 58.4%; in the assay with HCT-116 colon, 36.4%. Further, the growth was -51% (active) with HCC-2998 colon and 70.6% with KM12 colon.
Turning to `COc1cc2nc(-c3ccc(C(F)(F)F)cc3)cc(OCCCN3CCOCC3)c2cc1OC`, the growth was 16.2% in the assay on T-47D breast; 30.5% in the assay with BT-549 breast; -26% (active) in the assay on MDA-MB-435 melanoma; 25.9% in the assay on SW-620 colon; 44.4% with MCF7 breast; 15.1% with HCT-116 colon. Besides, the growth with HCC-2998 colon was 43.4%; in the assay with KM12 colon it was 27.5%.
On to `CCCCCCCCO/N=C\c1c2c(O)c3c(O)c(C)c4c(c3c1O)C(=O)C(C)(O/C=C\C(OC)C(C)C(OC(C)=O)C(C)C(O)C(C)C(O)C(C)/C=C\C=C(\C)C(=O)N2)O4` (configuration not stated), for which the growth in the assay on T-47D breast was 30.5%; in the assay on BT-549 breast, 45.9%; in the assay on MDA-MB-435 melanoma it was 13.5%; in the assay with SW-620 colon, 15.1%; with MCF7 breast, 21.7%; in the assay with HCT-116 colon, 11.6%. Besides, the growth in the assay on HCC-2998 colon is 14.7%; in the assay on KM12 colon, 17.1%.
In the case of `COc1cc2c(c(OC)c1OC)-c1ccc(NNC(=S)N(Cc3cccc(C[N+](Cc4cccc(CNC56CC7CC(CC(C7)C5)C6)c4)(Cc4cccc(CNC56CC7CC(CC(C7)C5)C6)c4)Cc4cccc(CN(C(=S)NNc5ccc6c(cc5=O)[C@@H](NC(C)=O)CCc5cc(OC)c(OC)c(OC)c5-6)C56CC7CC(CC(C7)C5)C6)c4)c3)C34CC5CC(CC(C5)C3)C4)c(=O)cc1[C@@H](NC(C)=O)CC2` (some centres not stated), the growth in the assay on T-47D breast was 51.8%; in the assay with BT-549 breast, -4.6% (active); in the assay with MDA-MB-435 melanoma, -9.46% (active); in the assay on SW-620 colon, 3.6% (active); in the assay with MCF7 breast, -24.6% (active); in the assay with HCT-116 colon it was -54.6% (active). The figures for the growth in the assay on HCC-2998 colon and in the assay with KM12 colon were -58.4% (active) and 4.25% (active), respectively.
Regarding `COC(=O)c1ccc2c(c1)[n+](=O)c(C(C)=O)c(C(F)(F)F)n2[O-]`, the growth is -73.6% (active) in the assay on T-47D breast; -19.6% (active) in the assay with BT-549 breast; 0.455% (active) in the assay on MDA-MB-435 melanoma; 18.1% in the assay on SW-620 colon; -50.3% (active) in the assay with MCF7 breast; -98% (active) in the assay with HCT-116 colon. In addition, the growth in the assay with HCC-2998 colon is -86.9% (active); with KM12 colon it was -93.5% (active).
With `O=C(c1nc2ccccc2[nH]1)C1C(c2ccc(Br)cc2)C2CC3CCCC[C@H]3N2[C@@]12C(=O)Nc1cc(Cl)ccc12` (some centres not stated), the growth was 29.1% in the assay on T-47D breast; 71.6% in the assay with BT-549 breast; 23.7% in the assay on MDA-MB-435 melanoma; 31.2% with SW-620 colon; 16% with MCF7 breast; 21.1% with HCT-116 colon. The growth was 39.7% with HCC-2998 colon and 37.9% in the assay with KM12 colon.
In the case of `CCOC(=O)/C(C#N)=C1/NNC(=Nc2cccnc2)S1`, the growth in the assay on T-47D breast was 88.7%; in the assay with BT-549 breast, 103%; in the assay on MDA-MB-435 melanoma it was 99.2%; in the assay with SW-620 colon it was 94.9%; with MCF7 breast, 106%; in the assay on HCT-116 colon, 91.9%. Also, the growth with HCC-2998 colon is 113%; in the assay with KM12 colon it was 102%.
`COc1ccc(/C=C2\COc3ccc(-c4ccccc4)cc3C2=O)c(OC)c1`: the growth in the assay on T-47D breast was 68.1%; with BT-549 breast, 91.2%; in the assay with MDA-MB-435 melanoma, 119%; with SW-620 colon it was 92.9%; in the assay with MCF7 breast, 76.9%; in the assay with HCT-116 colon it was 75.7%. Moreover, the figures for the growth in the assay with HCC-2998 colon and in the assay on KM12 colon were 75.4% and 97.7%, respectively.
